From PubChem
ClpP mod = qHTS Assay for Activators of ClpP. Potency, µM (doses to about 57.5 µM), without a hit: at the highest dose activity change, negative = active. purified B. subtilis ClpP, FRET peptide cleavage, 20 min. 340,000 tested, 1.9% active. ATP-dependent Clp protease proteolytic subunit (Bacillus subtilis (strain 168)), P80244; active means well fitted falling curve with a large enough effect; inconclusive means small, poorly fitted or top-dose-only effect; inactive means no such curve, though single readings can be large or run the other way; further: the source files actives as falling curves though it sought activators and does not explain the sign; nearly all actives have a fitted effect of over 65% in size
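Buffer: 100 mM Tris/HCl pH8, 100 mM KCl, 0.05% low protease BSA, 2.5% glycerol, 0.01% Tween-20. ClpP 10 microg/mL final; 20 min RT; delta FRET normalized to ADEP and DMSO controls.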
TDP1 cell CPT = growth inhibition of DT40 Tdp1-/-;hTDP1 cells with camptothecin (screen for TDP1 inhibitors) | chicken DT40 Tdp1-/-;hTDP1 cells + 20 nM CPT, ATP luminescence, 48 h | Potency, µM (top dose mostly 46.2 µM), for the others: at the top dose activity change, negative = growth inhibition, hits mostly inhibitors | 420,000 tested, 12% active; further: on the % scale 0 is the no-effect control and ±100 the full control effect; nearly all actives have a fitted effect of over 55% in size
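Cell growth measured by CellTiter-Glo luminescence after a minimum 48 h, 37 C compound exposure with 20 nM CPT in Tdp1-knockout DT40 cells stably expressing hTDP1, seeded 400/well; qHTS titration format.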
TDP1 inh = TDP1 (human) enzyme inhibition. Potency, µM (titrated, usually from 130 µM), without a hit: at the highest dose activity change, negative = inhibition, actives largely listed as inhibitors. Q9NUW8. AID 485290. recombinant TDP1, AlphaScreen DNA substrate cleavage. 350,000 tested, 0.28% active; further: on the % scale 0 is the no-effect control and ±100 the full control effect; nearly all actives have a fitted effect of over 40% in size
Target sequence (Q9NUW8 whole entry, looked up): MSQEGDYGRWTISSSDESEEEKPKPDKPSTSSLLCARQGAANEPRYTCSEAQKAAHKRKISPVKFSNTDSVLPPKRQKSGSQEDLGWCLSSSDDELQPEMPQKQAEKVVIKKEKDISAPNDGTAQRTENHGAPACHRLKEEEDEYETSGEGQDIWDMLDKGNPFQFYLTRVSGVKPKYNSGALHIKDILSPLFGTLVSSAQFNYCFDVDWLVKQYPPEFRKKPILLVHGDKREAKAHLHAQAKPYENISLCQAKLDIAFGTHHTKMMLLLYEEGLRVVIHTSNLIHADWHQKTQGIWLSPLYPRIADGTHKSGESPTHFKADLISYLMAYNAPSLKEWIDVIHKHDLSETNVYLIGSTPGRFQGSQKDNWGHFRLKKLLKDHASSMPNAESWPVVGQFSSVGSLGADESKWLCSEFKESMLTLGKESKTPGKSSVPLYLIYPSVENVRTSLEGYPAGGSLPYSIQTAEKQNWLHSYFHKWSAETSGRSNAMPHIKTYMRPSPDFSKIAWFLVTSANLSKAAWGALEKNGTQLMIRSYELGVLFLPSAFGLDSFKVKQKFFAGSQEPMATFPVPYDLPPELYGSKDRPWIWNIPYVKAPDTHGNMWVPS
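Here, a 5' biotin and 3' phosphotyrosine-FITC DNA oligonucleotide reports Tdp1 activity: intact substrate bridges AlphaScreen beads, while cleavage leaves a 3' phosphate and drops signal. All incubations at room temperature.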
TDP1 cell noCPT = qHTS for Inhibitors of human tyrosyl-DNA phosphodiesterase 1 (TDP1): qHTS in cells in absence of CPT | DT40 Tdp1-/- hTDP1 cells, no CPT, ATP luminescence, 48 h | Potency, µM (highest dose often 46.2 µM), for inactives: at the top dose activity change, negative = growth inhibition, actives largely listed as inhibitors | 420,000 tested, 15% active | AID 686978, 2013; further: on the % scale 0 is the no-effect control and ±100 the full control effect; nearly all actives have a fitted effect of over 55% in size
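No-CPT arm: Tdp1-/-;hTDP1 DT40 cells (400/well) plus compounds, incubated ≥48 hr at 37 °C. Readout CellTiter-Glo luminescence.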
The depositor's hits bear a star; ? = inconclusive; · = no result given; ! = a repeat was not active; [ ] = another dose, or the depositor's remark. Compounds with a hit are over-represented: about 17% of the library has one in this group of screens. Unless noted, the call rests on the fitted dose curve; in most records, active means well fitted curve in the direction sought with a large enough effect; inconclusive means small, poorly fitted or top-dose-only effect, or another doubt; inactive means no such curve, though single readings can be large; an effect the other way counts as inactive or inconclusive. Potency means the concentration at half of the fitted maximal effect.

SMILES	ClpP mod	TDP1 cell CPT	TDP1 inh	TDP1 cell noCPT
Cc1nc2cc(C(=O)N3c4ccccc4CC3C)ccc2s1 (centres undefined)	·	?	6.2%	16.4µM*
Cc1cc2nc(N3CCCN(Cc4cccn4-c4ncccn4)CC3)nc(C)c2cc1C	·	-14.2%[9.04 µM]	·	16.4µM*
COc1ccc(C(C#N)=Cc2ccc(N(C)CCC#N)cc2)cc1	-1.8%	23.1µM*	·	25.9µM*
Cn1c(CNC(=O)CCNC(=O)c2cccc(Cl)c2)cc(=O)n(C)c1=O	1.2%	1.3%	4.6%	8.5%
Cc1ccc(Cl)cc1N1C(=O)CC(Sc2ncccn2)C1=O (centres undefined)	-1.6%	?	2.4%	20.6µM*
CN(C)CCNC(=O)c1ccc(COCC(F)(F)F)cc1	0.5%	-10.4%	4.1%	-8.9%
Clc1ccc(OCc2nn3c(C4CCCCC4)nnc3s2)cc1	-3.7%	20.6µM*	5.2%	20.6µM*
COc1c(C(O)CC(C)C)ccc2c1C(=O)OCc1cc(C)cc(O)c1O2 (centres undefined)	0.7%	?	-5.1%	18.4µM*
CC1Cc2nc(SCC(=O)Nc3ccc4c(c3)OCO4)n(Cc3ccccc3)c(=O)c2S1 (centres undefined)	-2.2%	16.4µM*	10.0%	?
CCC(=O)Nc1nc(NCc2ccccc2OC)n(-c2ccccc2)n1	0.6%	-1.5%	·	-12.1%
CCCCC(=O)N(C)c1c(CC)nc2c(OCC=C(C)C)cccn12	-11.0%	?	·	20.6µM*
O=C(c1ccc(-c2cccc(Cl)c2)o1)N1CCN(c2ccc([N+](=O)[O-])cc2)CC1	1.6%	?	3.0%	20.6µM*
Cc1c(C(=O)N2CCOc3ccc(Cl)cc3C2)sc2ncnc(NCCc3ccccn3)c12	·	-10.7%[9.04 µM]	·	?
COc1cc2c(cc1OC)C(COc1ccc(F)cc1)N(C(=O)Cc1ccc(F)cc1)CC2 (centres undefined)	-2.4%	25.9µM*	2.6%	16.4µM*
c1ccc(-c2nnc(-c3ccccn3)c(-c3ccccn3)n2)nc1	-0.3%	?	-0.6%	?
CCOC(=O)c1c(NC(=O)COc2ccc(F)cc2)sc2c1CCC(C)C2 (centres undefined)	-0.5%	-24.2%	0.4%[12.3 µM]	?
Nc1ncnc2[nH]c(=O)[nH]c12	·	-6.9%	1.0%[56.1 µM]	16.6%
O=C(CCCCn1c(=O)c2ccccc2n(CC(=O)Nc2cccc(F)c2)c1=O)NCc1ccccc1Cl	-0.8%	-4.5%	0.0%	-13.3%
CCOc1ccc(CN2CCN(Cc3cccc4c3OCO4)CC2CCO)cc1 (centres undefined)	·	?	1.2%	?
COc1cccc(OC)c1C(=O)Nc1cccc(-c2nc3ccccc3[nH]2)c1	·	?	-5.6%	18.4µM*
O=C(CCn1cccn1)Nc1ccc2c(c1)OCCO2	-1.8%	-0.8%	4.3%	-17.4%
Nc1ccc2c(c1)Cc1c(F)cccc1-2	·	11.4%	·	?
O=C(NCCc1ccccc1)[C@@H]1CC=C[C@@H]2CCN(C3CCCCC3)C(=O)[C@@H]21	-0.3%	20µM*!	·	?
CC1CCN(c2nc3c(S(=O)(=O)c4cccc(Cl)c4)nnn3c3ccsc23)CC1	22.4µM*	?	2.6%	23.1µM*
O=C(CSc1nc(=O)[nH]c2c1CCCC2)Nc1cc(C(F)(F)F)cc(C(F)(F)F)c1	-0.8%	18.4µM*	·	23.1µM*
SMILES	ClpP mod	TDP1 cell CPT	TDP1 inh	TDP1 cell noCPT
CCc1sc(C(=O)NCc2ccccc2)cc1C	·	20.6µM*	-7.7%	13µM*
CCOc1cc(CNc2ccc3c(c2)OCCO3)cc(Br)c1OC	1.4%	0.517µM*	10.4%	1.16µM*
COC(=O)c1ccc(C(NC(=O)OCc2ccccc2)/C(C)=C/[C@@H](C)C(=O)N2CCN(C)CC2)cc1 (some centres undefined)	·	·	2.1%	·
CC(C)n1c(SCC(=O)Nc2ccc3c(c2)OCO3)nc2c1c(=O)n(C)c(=O)n2C	0.9%	?	1.9%	?
CCc1ccc2oc(-c3cccc(NC(=O)C(C)(C)Oc4ccc(Br)cc4)c3)nc2c1	3.7%	·	5.8%	·
C[C@H](CO)N1C[C@H](C)[C@@H](CN(C)S(=O)(=O)c2ccccc2)OCCCC[C@H](C)Oc2ccc(NC(=O)CCC(F)(F)F)cc2C1=O	1.3%	?	·	?
COc1ccc2nc(N3C(=O)CNC3=S)sc2c1	·	7.31µM*	9.0%	7.31µM*
O=C1Nc2ccc(S(=O)(=O)N3CCCC3)c3ccc(S(=O)(=O)N4CCCC4)c1c23	1.0%	8.2µM*	0.0%	?
Cc1cc(C)cc(C(O)c2ncc(-c3ccccc3Cl)[nH]2)c1 (centres undefined)	-5.5%	?	·	?
CCOC(=O)C1CCCN(C2=NC(=O)/C(=C/c3ccc(OC)c(OC)c3)S2)C1 (centres undefined)	-4.0%	?	·	9.2µM*
Cc1ccc(SC[C@H](C)CN2CC[C@H](C(C)(C)C)CCC2=O)cc1	0.0%	?	·	16.4µM*
CCC(CC)c1ncc[nH]1	2.9%	-5.4%	·	-13.3%
COC(=O)c1scc(-c2ccc(C)cc2)c1S(=O)(=O)Nc1cc(C)c(Cl)cc1OC	-2.5%	4.61µM*	8.4%	23.1µM*
CCOc1ccc(N(C)c2ccc(/C=C3/SC(=S)NC3=O)cc2)cc1	·	?	5.9%	16.4µM*
CCOc1cc(C2Nc3ccccc3C(=O)N2c2ccccc2OC)ccc1O (centres undefined)	?	-20.3%	-0.5%	-12.8%
Cc1ncc([N+](=O)[O-])n1S(=O)(=O)c1cc(Cl)ccc1Cl	-0.2%	13.2%	5.1%	2.2%
COc1cc(-c2noc(-c3ccc(N4CCCCC4)c([N+](=O)[O-])c3)n2)cc(OC)c1OC	0.9%	-2.6%	8.6%	-1.4%
CN(Cc1ccccc1)C(=O)Cn1c(=O)c2cccn2c2ccc(F)cc21	?	23.1µM*	0.0%	6.51µM*
O=c1nc(-c2ccccc2)cc(-c2ccccc2)[nH]1	28.2µM*	-17.7%	2.1%	-12.1%
CCCOc1ccc(C(F)(F)F)cc1NS(=O)(=O)c1ccc(Cl)nc1	·	14.6µM*	-3.3%	?
CC1Cc2ccccc2N1C(=O)CSC1=NCCS1 (centres undefined)	-2.7%	10.3µM*	4.0%	?
COc1cccc(NC(=S)N(CCCN2CCCC2)Cc2ccco2)c1	3.3%	-10.7%	-2.6%	-5.1%
CCOc1cc(N2CCOCC2)c(OCC)cc1NC(=O)Cc1cccc2ccccc12	-1.5%	?	5.7%	?
Cc1ccc(NC(=O)c2nc[nH]c2C(=O)NCCCCNC(=O)c2[nH]cnc2C(=O)Nc2ccc(C)cc2)cc1	1.6%	?	-2.7%	8.2µM*
O=C(O)c1cccc(-n2cccc2C=C2C(=O)c3ccccc3C2=O)c1	·	-5.4%	·	-26.6%
O=c1oc2ccccc2c(O)c1/C=C1\C=Nc2ccccc21	-2.8%	8.2µM*	-1.0%	7.31µM*
COc1ccc(-c2nc(CSc3nncn4c3cc3sccc34)c(C)o2)cc1OC	-2.4%	1.84µM*	0.0%	2.59µM*
CCc1ccc(Nc2ccc(C(N)=O)cc2[N+](=O)[O-])cc1	0.4%	?	7.1%	23.1µM*
